Where “and” joins values, the source holds several entries; their conditions need not be identical. Equal entries are not always repeated. Calls of active or inactive are those of the source. Unless noted, how the calls were made is not given here. Square brackets hold non-standard residues; d marks the D form. Peptide text beside a SMILES is read from it. * marks the point of attachment. Phe(ol) = N[C@H](CO)Cc1ccccc1; Boc = CC(C)(C)OC(=O)*; Aib = CC(C)(N)C(=O)O
What was measured:
[1] = viability loss with induced miR-34 in A549 – imaging, A549 dox-inducible miR-34, nuclei and caspase counts, primary screen (AID 1347080;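 active means compounds whose cell count with miR-34 switched on is under 0.7 times the count with it off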); details: A549 miR-34 inducible, Hoechst nuclei count, 48 h
[2] = chitosan synthesis blockers in C. neoformans – flow cytometry, Cibacron Brilliant Red staining (AID 1347148); details: Cryptococcus neoformans chitosan, stronger effect = lower value; at 10 µM unless noted;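 further: compound exposure lasted three days at 37 degrees C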
[3] = compounds altering viability of human ES cells (AID 493140); details: human embryonic stem cell survival screen; stronger effect = higher value;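 further: cells exposed to compounds for four days before counting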
[4] = compounds altering circadian rhythm period length – cell-based, LOPAC library, luminescence reporter (AID 2774); details: circadian reporter cells, at 7 µM, actives lie on both sides;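 further: values are relative to mean of DMSO wells on each plate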
[5] = stronger effect = lower value, cell number ratio, induced over uninduced
[6] = measured here: relative caspase fold change +Dox/-Dox
[7] = measured here: total cells with miR-34 induction, stronger effect = lower value
[8] = measured here: total cells without miR-34 induction

Compound	fold change [1, 5]	fold change [1, 6]	cell count [1, 7]	cell count [1, 8]	fold fluorescence [2]	survival [3]	period change [4]
CCCCCCCCCC(=O)OC[C@H](CO)OC(=O)CCCCCCCCC	0.939 (inactive)	0.854	5260	5600	7.36 (inactive)		
COC(=O)/C=C/c1ccc(C(=O)NCC(=O)N[C@@H](CCC(=O)OC)C(=O)N[C@@H](CC(C)C)C(N)=O)cc1	0.902 (inactive)	1.99	5510	6100	4.66 [at 96.4 µM] (inactive)		
CCCCCCCC/C=C\CCCCCCCC(=O)OC[C@H](CO)OC(=O)CCCCCCC/C=C\CCCCCCCC	1.03 (inactive)	0.954	5310	5170	4.1 (inactive)		
CCCCCC(=O)/C=C/C=C\C/C=C\C/C=C\CCCC(=O)O	0.995 (inactive)	1.32	6100	6140	5.6 [at 1 µM] (inactive)		
CCCCCCCCCCCCCCCCOC[C@H](CO)OC(C)=O	0.961 (inactive)	1.5	5130	5340	4.43 (inactive)		
CCCCCCCCCCC1=C(C)C(=O)C(OC)=C(OC)C1=O	0.94 (inactive)	1.42	3450	3660	4.65 [at 155.1 µM] (inactive)		
C=CC1CN2CCC1C[C@@H]2[C@H](O)c1ccnc2ccc(OC)cc12 (some centres not stated)	0.899 (inactive)	1.42	4890	5440	5.27 [at 154.1 µM] (inactive)		
CCCCC/C=C\C\C=C/C=C/C=C/[C@@H](SC[C@H](N)C(=O)O)[C@@H](O)CCCC(=O)O	1.09 (inactive)	1.02	6150	5660	3.87 [at 1 µM] (inactive)		
CN([C@@H](Cc1ccc(OS(=O)(=O)c2cccc3cnccc23)cc1)C(=O)N1CCN(c2ccccc2)CC1)S(=O)(=O)c1cccc2cnccc12	0.962 (inactive)	1.57	5440	5650	3.04 [at 69.3 µM] (inactive)		
CC(=O)N[C@@H](CC(C)C)C(=O)N[C@@H](CC(C)C)C(=O)N[C@H](C=O)CCCN=C(N)N	0.979 (inactive)	0.761	5980	6110	4.98 [at 117.2 µM] (inactive)		
CCCCC/C=C\C/C=C\CCCCCCCC(=O)O[C@@H](CO)COC(=O)CCCCCCCCCCCCCCCCC	0.999 (inactive)	1.31	6430	6430	4.76 (inactive)		
Nc1cc(N2CCCCC2)nc(N)[n+]1OS(=O)(=O)[O-]	0.999 (inactive)	1.39	5860	5870	3.52 [at 172.8 µM] (inactive)		
CCCCCCCCCCCCCCCCOC[C@H](CO)OC	0.866 (inactive)	0.894	4770	5500	4.63 (inactive)		
N#C/C(=C/c1ccc(O)c(O)c1)C(=O)OC/C=C/c1ccccc1	1.11 (inactive)	1.47	4460	4020	10.2 [at 155.6 µM] (inactive)		
Clc1ccc2ncnc(NCc3ccc4c(c3)OCO4)c2c1	0.968 (inactive)	1.41	3640	3760	6.11 [at 159.4 µM] (inactive)		
COc1ccc([C@H]2Sc3ccccc3N(CCN(C)C)C(=O)[C@H]2OC(C)=O)cc1	1.07 (inactive)	1.13	5870	5500	4.51 [at 120.6 µM] (inactive) and 3.48 [at 120.6 µM] (inactive)		
CC(=O)OCOC(c1cc([N+](=O)[O-])ccc1Oc1ccc(Br)cc1)P(=O)(OCOC(C)=O)OCOC(C)=O (configuration not stated)	1.27 (inactive)	0.666	3110	2450	3.77 [at 80.6 µM] (inactive)		
COC(=O)CNC(=O)C(=O)OC	0.976 (inactive)	1.36	6040	6190	3.39 (inactive)		
CCCCC[C@@H](O)/C=C/[C@H]1[C@H](C/C=C\CCCC(=O)O)[C@H](O)C[C@@H]1O	1.15 (inactive)	0.636	6980	6050	3.65 (inactive)		
CC(C)[C@@H]1NC(=O)[C@H](Cc2ccccc2)NC(=O)[C@@H](CC(=O)O)NC(=O)CNC(=O)[C@H](CCCN=C(N)N)NC1=O	1.03 (inactive)	0.655	1320	1280	6.81 [at 87 µM] (inactive)		
c1ccc(CN(CCN(Cc2ccccn2)Cc2ccccn2)Cc2ccccn2)nc1	0.775 (inactive)	2.99	418	538	9.33 [at 117.8 µM] (inactive)		
CCCCC[C@@H](O)/C=C/[C@H]1[C@H](C/C=C\CCCC(=O)O)C(=O)C[C@@H]1O	0.916 (inactive)	0.858	4850	5300	3.88 (inactive)		
CCCCCCCCCCCCCCCCCCc1ccc(C(=O)/C=C/C(=O)O)cc1	0.918 (inactive)	0.873	5110	5560	13.3 [at 116.6 µM] (inactive)		
CC(C)[C@H](NC(=O)CNC(=O)OC(C)(C)C)C(=O)N[C@H](C=O)C(C)C (Boc-Gly-Val-Val-aldehyde)	0.895 (inactive)	1.12	5740	6410	10.2 [at 139.9 µM] (inactive)		

Compound	fold change [1, 5]	fold change [1, 6]	cell count [1, 7]	cell count [1, 8]	fold fluorescence [2]	survival [3]	period change [4]
CCC(C)[C@H](NS(=O)(=O)c1cccc2ccccc12)C(=O)N[C@H](C=O)Cc1c[nH]c2ccccc12 (some centres not stated)	0.877 (inactive)	1.24	2990	3410	3.23 [at 101.7 µM] (inactive)		
CC(C)C[C@@H](/C=C/S(C)(=O)=O)NC(=O)[C@H](CC(C)C)NC(=O)[C@H](CC(C)C)NC(=O)OCc1ccccc1	0.878 (inactive)	1.63	585	666	3.84 [at 90.6 µM] (inactive)		
CCCC(=O)Nc1nc2c(ncn2C2O[C@H]3COP(=O)(O)O[C@@H]3[C@@H]2OC(=O)CCC)c(=O)[nH]1 (some centres not stated)	1.02 (inactive)	0.664	5430	5330	6.9 [at 103 µM] (inactive)		
NC1=NC2C(N=C(Br)N2C2O[C@H]3COP(=O)(O)O[C@@H]3[C@@H]2O)C(=O)N1 (some centres not stated)	0.962 (inactive)	1.29	6370	6620	4.24 [at 117.3 µM] (inactive)		
CCCCC/C=C\C\C=C/C=C/C=C/[C@@H](SC[C@H](NC(=O)CC[C@H](N)C(=O)O)C(=O)NCC(=O)O)[C@@H](O)CCCC(=O)O	1.08 (inactive)	1.43	6410	5930	3.59 [at 1 µM] (inactive)		
CC[C@H]1[C@@H]2C=C[C@@H]3[C@H]4C/C=C\C(=O)NCCC[C@@H]5NC(=O)C(=C5O)C(=O)CC[C@@H]4C[C@@H]3[C@H]2C[C@H]1C	1.96 (inactive)	0.587	636	324	7.3 [at 104 µM] (inactive)		
CCCC[C@@H](C)/C=C(C)/C=C(\C)C(=O)NC1=C[C@@](O)(/C=C/C=C/C=C/C(=O)NC2=C(O)CCC2=O)[C@@H]2O[C@@H]2C1=O	1.01 (inactive)	1.03	1310	1290	7.73 [at 90.8 µM] (inactive)		
CC12C=CC(=O)C=C1CCC1C2=CCC2(C)C1CC[C@@H]2C(=O)CN1CCN(c2cc(N3CCCC3)nc(N3CCCC3)n2)CC1 (some centres not stated)	0.969 (inactive)	1.43	4330	4470	7.93 [at 81.9 µM] (inactive)		
CSCC[C@H](NC(=O)[C@H](Cc1ccccc1)NC[C@@H](NC[C@@H](N)CS)C(C)C)C(=O)O	0.931 (inactive)	1.07	6180	6640	4.75 [at 106.2 µM] (inactive)		
Nc1ncnc2c1nc(Br)n2C1O[C@H]2COP(=O)(O)O[C@@H]2[C@@H]1O (some centres not stated)	0.835 (inactive)	1.27	4570	5470	3.88 [at 122.5 µM] (inactive)		
CCCCC[C@H](O)CC(=O)CCc1ccc(O)c(OC)c1	0.985 (inactive)	0.961	5360	5440	5.62 [at 169.8 µM] (inactive)		
CC(=O)NC(C)(C)C(=O)N1CCC[C@H]1C(=O)NC(C)(C)C(=O)N[C@@H](C)C(=O)NC(C)(C)C(=O)N[C@@H](C)C(=O)N[C@@H](CCC(N)=O)C(=O)NC(C)(C)C(=O)N[C@H](C(=O)NC(C)(C)C(=O)NCC(=O)N[C@@H](CC(C)C)C(=O)NC(C)(C)C(=O)N1CCC[C@H]1C(=O)N[C@H](C(=O)NC(C)(C)C(=O)NC(C)(C)C(=O)N[C@@H](CCC(=O)O)C(=O)N[C@@H](CCC(N)=O)C(=O)N[C@H](CO)Cc1ccccc1)C(C)C)C(C)C (Ac-[Aib]P[Aib]A[Aib]AQ[Aib]V[Aib]GL[Aib]PV[Aib][Aib]EQ[Phe(ol)])	1.08 (inactive)	1.3	1460	1350	7.73 [at 25.5 µM] (inactive)		
C=C[C@@]1(C)CC(=O)[C@]2(O)[C@@]3(C)[C@H](O)CCC(C)(C)[C@@H]3[C@H](O)[C@H](OC(C)=O)[C@@]2(C)O1	0.854 (inactive)	0.977	5250	6150	6.21 [at 121.8 µM] (inactive)		
NC(=NCc1ccc(Cl)cc1Cl)NC(=O)c1nc(Cl)c(N)nc1N	1.01 (inactive)	0.617	1450	1430	10.2 [at 117.6 µM] (inactive)		
CC1(C)Oc2ccc(C#N)cc2[C@@H](OC2=CC(=O)CC2)[C@@H]1O	0.927 (inactive)	1.24	5940	6400	3.79 [at 167 µM] (inactive)		
CCCCC/C=C\C\C=C/C=C/C=C/[C@@H](SC[C@H](N)C(=O)NCC(=O)O)[C@@H](O)CCCC(=O)O	0.978 (inactive)	1.35	5990	6130	3.83 [at 1 µM] (inactive)		
CCCCCC(=O)/C=C/C=C\CCCCCCCC(=O)O	0.995 (inactive)	1.29	5630	5650	4.25 [at 1 µM] (inactive)	99.8 (inactive)	
CCCCCCCCCCCCC/C=C/[C@@H](O)[C@H](CO)NC(=O)CCCCCCCCCCCCCCC	1.03 (inactive)	1.04	5360	5200	6.35 (inactive)	62.8 (inactive)	
CCCCCCCCCCC/C=C\C/C=C\CCCC(=O)O	0.918 (inactive)	0.921	5350	5820	4.42 (inactive)	98.8 (inactive)	
COCc1cc(O)c(O)c(O)c1-c1c(COC)cc(O)c(O)c1O	1.2 (inactive)	0.626	3710	3100	5.4 [at 147.8 µM] (inactive)	106 (inactive)	
CCCCC/C=C\C/C=C\C/C=C\C/C=C\CCCC(=O)O[C@@H](CO)COC(=O)CCCCCCCCCCCCCCCCC	0.967 (inactive)	1.14	5940	6140	5.53 (inactive)	92.4 (inactive)	
CCCCCC1OC1C/C=C\C/C=C\C/C=C\CCCC(=O)O (configuration not stated)	0.949 (inactive)	1.73	6230	6560	5.49 [at 1 µM] (inactive)	88.4 (inactive)	
N#Cc1c(-c2ccccc2)no[n+]1[O-]	1.56 (inactive)	1	1090	700	6.16 [at 267.2 µM] (inactive)		-0.17 h (inactive)
